Here are results for 37 molecules from PubChem BioAssay (NCI).

Structures are written as SMILES. About 83,000 compounds went through this panel and 20% of them were active in at least one assay; those are over-represented in the sample as a whole.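 Compound tested at a single concentration for 48 hours in 96-well plates; a percent growth value below 10 was scored as active.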 Active and inactive are the calls of the source.

This assay has as its system SF-295 CNS. Description: NCI-60 one-dose screen, 48 h (100 = growth as untreated, 0 = no growth, -100 = all killed). The settings on record: 10 µM unless noted.
For the molecule `COc1cc2c(=O)n(C3CCCCCCC3)c3c4cc[nH]c4ncc3c2cc1OC`, the growth is 33.2% (inactive).

For `C1CCC([PH+](C2CCCCC2)C2CCCCC2[PH+](C2CCCCC2)C2CCCCC2)CC1.[Au].[CH-]1CCCCC1CC1CCCC[N-]1` (configuration not stated), the growth was -38.8% (active).

Consider `CCCCN1CCCC[C@@H]1C(=O)N[C@H](C(=O)N(C)[C@H](C[C@@H](OC(C)=O)c1nc(C(=O)NC2CCC(C(=O)OC)CC2)cs1)C(C)C)C(C)C` (some centres not stated), for which the growth was 18.6% (inactive).

On to `CS(=O)(=O)CCN1CC2CCCC(C2)C1`, for which the growth is 108% (inactive).

As for `COC(=O)[C@@H](C)C[C@H](Cc1ccccc1)NC(=O)c1nc([C@@H](C[C@H](C(C)C)N(C)C(=O)[C@@H](NC(=O)[C@H]2CCCCN2C)C(C)C)OC(C)=O)sc1C(C)C`, the growth is -1.35% (active).

Consider `C=CC[Se]C(=O)c1ccccc1OC(C)=O`, for which the growth was -29.4% (active).

As to `CC(C)[C@@H]1NC(=O)[C@]2(C)CSC(=N2)c2csc(n2)CNC(=O)C[C@@H](/C=C/CCS)OC1=O`, the growth is 6.21% (active).

On to `Clc1cccc(Cl)c1Cl`, for which the growth is 95.1% (inactive).

As for `O=C(CC1(O)C(=O)Nc2ccc(Cl)cc21)c1ccc(C(=O)NCC2CCC3(CC2)OOC2(CCCCC2)OO3)cc1` (configuration not stated), the growth was 37.6% (inactive).

With `COc1ccc(C(O)(C(=O)O)c2ccc(OC)cc2)cc1`, the growth is 87.1% (inactive).

For the molecule `CCn1c2ccccc2c2cc(C(=O)c3ccc(C)c4ccccc34)ccc21`, the growth is 11.6% (inactive).

In the case of `COC(=O)[C@]12CCC(C)(C)C[C@H]1[C@H]1C(=O)C[C@@H]3[C@@]4(C)C[C@@]5(CC(C)(C)[C@@H]4CC[C@@]3(C)[C@]1(C)CC2)OO[C@@](C)(C(F)(F)F)O5`, the growth is 95.7% (inactive).

Consider `CC[C@]12C=CCN3CC[C@@]4(c5ccc(OC)cc5N(C)[C@H]4[C@@](O)(C(=O)OC)[C@@H]1OC(=O)CCCC[P+](c1ccccc1)(c1ccccc1)c1ccccc1)[C@@H]32`, for which the growth was 58.1% (inactive).

On to `CCCCCCCCOC(=O)CCN1CC1`, for which the growth was 120% (inactive).

`CC1[C@H](C)OC(=O)CC(O)CC(O)CC(O)CCC(O)C(O)C[C@]2(O)CC(O)C(C(=O)O)C(CC(OC3O[C@H](C)[C@@H](O)[C@H](N)[C@@H]3O)/C=C/C=C/C=C/C=C/CC/C=C/C=C/[C@H](C)[C@H]1O)O2` (some centres not stated): the growth was 102% (inactive).

With `c1cc2c(c3c1CCNC3)OCO2`, the growth was 96.4% (inactive).

Turning to `Cc1ccc(N2COOC3(OOC2)C2CC4CC(C2)CC3C4)cc1`, the growth is 95.5% (inactive).

`O=C(CC1(O)C(=O)N(Cc2ccccc2)c2ccc(Br)cc21)c1ccc(C(=O)NCC2CCC3(CC2)OOC2(CCCCC2)OO3)cc1` (configuration not stated): the growth is 29.3% (inactive).

Regarding `C[C@@H]1C[C@@]2(C)[C@@H](CC[C@@H]3[C@@H]2CC[C@]2(C)C(=O)CC[C@@H]32)CC1=O`, the growth is 90.7% (inactive).

For `CCN(CC)c1ccc2c(c1)OC(N)=C(C#N)C2c1cc(OC)c2c(c1)OCO2` (configuration not stated), the growth was 17% (inactive).

Turning to `O=P(Oc1ccc(Cl)cc1)(N1CC1)N1CC1`, the growth is 66.2% (inactive).

With `O=[N+]([O-])c1cc(I)cc([N+](=O)[O-])c1`, the growth is 110% (inactive).

As to `CC(=O)O[C@H](C[C@H](C(C)C)N(C)C(=O)[C@@H](NC(=O)[C@H]1CCCCN1C)C(C)(C)C)c1nc(C(=O)N[C@@H](Cc2ccccc2)C[C@H](C)C(=O)O)cs1`, the growth was -0.638% (active).

For the molecule `CC[C@H](C)[C@H](NC(=O)[C@H]1CCCCN1C)C(=O)N(C)[C@H](C[C@@H](O)c1nc(C(=O)N[C@@H](Cc2ccccc2)C[C@H](C)C(=O)O)cs1)C(C)C`, the growth was 90.6% (inactive).

Take `CN1CCC(O)(c2ccc(F)cc2)C(C(=O)c2ccc(F)cc2)C1` (configuration not stated): the growth was 110% (inactive).

Turning to `O=C1NC(=O)C(=Cc2cccn2CCCCCn2c3ccccc3c(=O)c3ccccc32)C(=O)N1`, the growth is 99.4% (inactive).

`COC(=O)[C@@H](C[C@H](Cc1ccccc1)NC(=O)c1csc([C@@H](C[C@H](C(C)C)N(C)C(=O)[C@@H](NC(=O)[C@H]2CCCCN2C)C(C)C)OC(C)=O)n1)NC(=O)OCc1ccccc1`: the growth is 3.92% [9.5 µM] (active).

For `CN(C)CCCOc1ccc2c(c1)c(C(=O)C(=O)NCCO)cn2Cc1ccccc1`, the growth was 103% (inactive).

Consider `COc1cc(C=Nc2cc(Cl)cc(Cl)c2)ccc1N(CCCl)CCCl`, for which the growth is 80.8% (inactive).

For the molecule `CCOC(=O)N[C@H]1CCc2c(Br)c(OC)c(OC)c(OC)c2-c2ccc(SC)c(=O)cc21`, the growth is 10.8% (inactive).

For `C/C(CC(C)(C)N1CC1)=N\NC(=O)Nc1cccc2ccccc12`, the growth was 67% (inactive).

For the molecule `C[C@]12CCc3sc(-c4ccccc4O)nc3C1=CC[C@@H]1[C@@H]2CC[C@]2(C)C(=O)CC[C@@H]12`, the growth is 100% (inactive).

With `CC[C@H](C)[C@H](NC(=O)[C@H]1CCCCN1C)C(=O)N(C)[C@H](CC(=O)c1nc(C(=O)N[C@@H](Cc2ccccc2)C[C@H](C)C(=O)O)cs1)C(C)C`, the growth is 87.4% (inactive).

With `COc1cccc(/C=C/[N+](=O)[O-])c1`, the growth was 84.3% (inactive).

In the case of `O=C1CC2(CC3(Cl)C(Cl)=C(Cl)C2(Cl)C3(Cl)Cl)C(=O)O1` (configuration not stated), the growth was 100% (inactive).

Take `CC12CCC3C(CCC4=CC(=O)CCC43CF)C1CCC2=O` (configuration not stated): the growth was 106% (inactive).

For the molecule `Nc1ccc(-c2nc3cc(F)ccc3[se]2)cc1F`, the growth is 87.6% (inactive).
